Holding throughout (assay): NCI-60 one-dose screen, 48 h (100 = growth as untreated, 0 = no growth, -100 = all killed)
What all share (details): 10 µM unless noted

The test system of assay [1] is NCI-H23 lung.
Assay [2] has as its system NCI-H226 lung.
For assay [3], the system named is NCI-H322M lung.
Assay [4] has as its system HOP-62 NSCLC.
The test system of assay [5] is NCI-H460 lung.
In assay [6] the test system is HOP-92 NSCLC.
Assay [7] concerns NCI-H522 lung.
Assay [8] relates to A549/ATCC NSCLC.
Assay [9] deals with 786-0 renal.
Assay [10] deals with COLO 205 colon.

This is part of a sample that, as a whole, favours compounds with a hit. Of some 83,000 tested, about 20% had one in any assay.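 Negative percent growth values reflect cell death: -40 means 40% of the cells present at the start died, and -100 means all died.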 Values without a mark were called inactive. The source made the active and inactive calls. Rule for the calls: active = growth percent below 10; inactive = the rest.

With `O=C1Nc2cc(-c3ccc(NC(=O)c4ccccc4)cc3)ccc2/C1=C/c1ccc[nH]1`, the growth is 66.7% in assay [1]; 90.6% in assay [2]; 94.1% in assay [3]; 104% in assay [4]; 83.4% in [5]; 115% in assay [6]. Further, the growth is 92.2% in assay [7], 103% in assay [8], 107% in [9] and 118% in assay [10].

With `Cc1ccc(S(=O)(=O)Nn2c3c(cc(-c4nc5ccccc5s4)c2=O)CCCCCC3)cc1`, the growth was 94.8% in [1]; 76.6% in [2]; 100% in assay [3]; 94.9% in [4]; 104% in assay [5]; 85.4% in [6]. Also, the growth was 89.1% in [7], 101% in [8], 101% in assay [9] and 119% in assay [10].

For `COc1cc(/C=C\c2cc(OC)c(OC)c(OC)c2)cc(N)c1OC`, the growth in assay [1] is 83.6%; in assay [2], 97.8%; in assay [3] it was 81.3%; in [4] it was 79.8%; in assay [5], 104%; in assay [6], 78.4%. In addition, the growth in assay [7] was 58.6%; in [8], 93.1%; in [9] it was 82.3%; in assay [10], 104%.

For the compound `COc1cc(/C=C\c2cc(/C=C\c3ccc(O)c(OC)c3)n(C(=O)COc3ccccc3)n2)ccc1O`, the growth in assay [1] is 1.6% (active); in assay [2], 9.96% (active); in assay [3], 30.8%; in [4] it was 8.39% (active); in [5] it was 7.6% (active); in assay [6], 14.4%. Besides, the growth in assay [7] was -39.3% (active); in [8], 8.68% (active); in [9], 1.27% (active); in assay [10] it was 79.3%.

Regarding `Cc1cc2nc3c4cc(C=O)ccc4n(CCN(C)C)c3nc2cc1C`, the growth in [1] is 17.4%; in [2], -3.6% (active); in assay [3], 21%; in assay [4] it was 7.67% (active); in [5] it was 0.703% (active); in [6], 27%. The growth in assay [7] is -9.47% (active); in assay [8] it was 6.3% (active); in assay [9] it was 27.5%; in assay [10], -15.9% (active).

With `COc1ccc(C(=O)c2nc3ccccc3n2CC(=O)c2ccc(Cl)cc2)cc1`, the growth in assay [1] was 30.9%; in assay [2], 37.5%; in assay [3] it was 84.8%; in [4], 42.4%; in assay [5], 68.7%; in assay [6], 54.4%. In addition, the growth in [7] was -22.3% (active); in [8], 81.4%; in [9], 34.7%; in [10], 111%.

For the compound `NS(=O)(=O)c1ccc(Cn2c(SCC(=O)N/N=C/c3ccccc3O)nc3ccccc3c2=O)cc1`, the growth in assay [1] was 63.2%; in assay [2], 57%; in assay [3], 46.8%; in assay [4], 35.5%; in assay [5], 49.1%; in assay [6], 54%. Further, the growth was -1.28% (active) in assay [7], 69.4% in assay [8], 71.1% in [9] and 29.1% in assay [10].

As for `CC(Oc1ccc(C(=O)O)cc1C(F)(F)F)c1ccc(Oc2ccccc2)cn1` (stereo not given), the growth in assay [1] was 98.6%; in assay [2], 97.6%; in [3], 99.5%; in assay [4], 99.1%; in [5], 104%; in assay [6], 97.8%. Also, the growth in assay [7] is 88.2%; in [8] it was 99.9%; in assay [9] it was 99.4%; in assay [10], 130%.

In the case of `COc1ccc(OC)c(-c2cc(-c3ccc(Cl)cc3)c3c(N)c(C(=O)c4ccc(Cl)cc4)sc3n2)c1`, the growth is 91.4% in assay [1]; 96.1% in assay [2]; 93.6% in assay [3]; 81.3% in [4]; 105% in [5]; 90.9% in assay [6]. Moreover, the growth was 86.1% in assay [7], 97.3% in [8], 97.3% in assay [9] and 110% in assay [10].

Consider `CC(=O)Nc1ccc(-c2ccc3c(c2)NC(=O)/C3=C\c2ccc[nH]2)cc1`, for which the growth was 52.5% in [1]; 85.8% in assay [2]; 64.5% in [3]; 95.7% in assay [4]; 50.1% in assay [5]; 130% in assay [6]. The growth is 59.3% in assay [7], 92.4% in [8], 99.3% in assay [9] and 139% in assay [10].

Consider `CN1[C@@H]2CC[C@H]1/C(=C\c1ccccc1)C(=O)/C2=C/c1ccccc1`, for which the growth in assay [1] was 29.7%; in [2] it was 45.8%; in [3], 51.2%; in assay [4], 95.8%; in assay [5], 13.8%; in assay [6] it was 84.3%. For the same compound, the growth was 48.2% in [7], 45.3% in [8], 45.3% in assay [9] and 12.9% in assay [10].

In the case of `COc1cc2oc(-c3cccc(C(=O)Nc4ccccc4)c3)cc(=O)c2c(O)c1OC`, the growth was 86.9% in assay [1]; 73.2% in assay [2]; 66.4% in [3]; 8.89% (active) in [4]; 33.7% in assay [5]; 5.28% (active) in assay [6]. The growth in assay [7] is 91.3%; in assay [8] it was 60.3%; in assay [9], 31.5%; in [10] it was 92.3%.

As for `CCNC(=O)Oc1ccc(/C(=C(\C)c2ccccc2)c2ccc(OCCN3CCCCC3)cc2)cc1`, the growth in assay [1] was 73.6%; in assay [2], 92.2%; in [3] it was 82.7%; in [4] it was 59.4%; in assay [5], 49.3%; in assay [6], 73.4%. Further, the growth was 93.4% in assay [7], 56% in assay [8], 16.4% in [9] and 6.41% (active) in assay [10].

Consider `COc1ccc(-c2cnc3c(-c4cccc5cnccc45)cnn3c2)cc1`, for which the growth in [1] is 74.5%; in assay [2], 29.3%; in assay [3] it was 68.3%; in assay [4] it was 55.1%; in assay [5], 23.4%; in [6] it was 63%. In addition, the growth in [7] was 48.3%; in assay [8] it was 39.8%; in [9], 29.4%; in assay [10], 67.8%.

Turning to `CCOc1ccc(/C=N/Nc2cc(C)nc3ccc(Br)cc23)cc1`, the growth in [1] is 82.2%; in assay [2], 92.7%; in assay [3] it was 93.5%; in [4], 96.5%; in assay [5] it was 87.2%; in [6], 57.5%. Also, the growth is 97.7% in assay [7], 82% in assay [8], 96.1% in assay [9] and 96.2% in assay [10].

Consider `CCCCCN1C=C/C(=C\C(=O)N(C)c2ccc(Oc3ccccc3)cc2)c2ccccc21`, for which the growth in assay [1] is 68.4%; in [2], 79.1%; in assay [3], 89.8%; in [4], 87.4%; in assay [5], 92%; in assay [6] it was 47.7%. Moreover, the growth in assay [7] is 61.1%; in assay [8], 82.3%; in [9] it was 89.7%; in assay [10], 81.6%.

Consider `O=C(CSc1nc2sc3c(c2c(=O)n1-c1ccc(Cl)cc1)CCCC3)Nc1nc(-c2cccc(Br)c2)cs1`, for which the growth is 56.9% in [1]; 64% in assay [2]; 87.8% in [3]; 90.7% in [4]; 94.7% in assay [5]; 107% in assay [6]. In addition, the growth in assay [7] was 69.8%; in [8] it was 70.4%; in assay [9] it was 91.5%; in assay [10], 85.1%.

Regarding `CCCCCN1C=C/C(=C\C(=O)N(C)c2ccccc2Br)c2ccccc21`, the growth is 77.8% in assay [1]; 89.8% in assay [2]; 108% in assay [3]; 95.3% in assay [4]; 101% in assay [5]; 94.7% in assay [6]. Further, the growth in assay [7] was 78.2%; in assay [8], 90.9%; in assay [9], 94.1%; in [10] it was 105%.

Regarding `CNC(=O)c1cncc(Cn2nc(C)c(NC(=O)c3ccc(COc4ccc(C(F)(F)F)cc4C)cc3)c2C)c1`, the growth in [1] is 49.3%; in [2], 58.1%; in [3], 88.8%; in [4], 56.9%; in [5] it was 62%; in [6] it was 79.2%. Further, the growth in [7] is 49.2%; in assay [8], 55%; in assay [9], 68.8%; in [10] it was 66.9%.

With `CC(=O)Nc1ccc(-n2cnc3cc(-c4ccc(OCCN5CCCCC5)cc4)ccc32)cc1`, the growth was 73.2% in assay [1]; 74.1% in assay [2]; 104% in assay [3]; 82.5% in [4]; 4.54% (active) in assay [5]; 105% in [6]. The growth in assay [7] was 91.9%; in assay [8], -3.26% (active); in assay [9] it was -40.9% (active); in assay [10], 107%.

As for `CC1(C)NCCC[C@]2(C)[C@H]3CC[C@@H]4[C@H]5[C@H](C(=O)/C=C/c6ccco6)CC[C@]5(CO)CC[C@@]4(C)[C@]3(C)CC[C@@H]12`, the growth in assay [1] was 89.1%; in assay [2], 94.8%; in assay [3], 92.6%; in assay [4], 91.8%; in [5], 56.2%; in assay [6] it was 70.1%. The growth in [7] is 88.3%; in [8], 87.2%; in [9], 74.4%; in assay [10], -2.99% (active).

With `C=C(C)[C@@H]1CC[C@]2(C(=O)N[C@H](CO)Cc3ccccc3)CC[C@]3(C)[C@H](CC[C@@H]4[C@@]5(C)CCCNC(C)(C)[C@@H]5CC[C@]43C)[C@@H]12`, the growth is -71.9% (active) in assay [1]; -55.7% (active) in assay [2]; -86% (active) in [3]; -86.2% (active) in assay [4]; -86.2% (active) in assay [5]; -88.5% (active) in assay [6]. For the same compound, the growth in assay [7] was -79.2% (active); in assay [8], -83.1% (active); in assay [9] it was -90.7% (active); in [10], -83.4% (active).

With `CN1CCN(CCNc2nccc(-c3c(-c4cccc(O)c4)nc4sccn34)n2)S1(=O)=O`, the growth was 46.1% in assay [1]; 100% in assay [2]; 70.2% in assay [3]; 79.3% in [4]; 57.3% in assay [5]; 49% in [6]. For the same compound, the growth in [7] is 46.2%; in assay [8], 88%; in assay [9] it was 93.2%; in [10], 17.6%.

As to `CCOC(=O)Nc1ccc(-c2ccc3c(c2)NC(=O)/C3=C\c2ccc[nH]2)cc1`, the growth is 47.3% in assay [1]; 68% in assay [2]; 63.1% in assay [3]; 91.9% in assay [4]; 37.1% in assay [5]; 102% in [6]. Besides, the growth is 97.8% in assay [7], 103% in assay [8], 108% in [9] and 125% in [10].

Turning to `CC(C)c1ccc(Nc2ccc3c(OCCCN4CCN(C)CC4)cccc3n2)cc1`, the growth in [1] was 70.8%; in [2], 83.9%; in [3], 82.6%; in assay [4], 64.1%; in [5] it was 52.1%; in [6] it was 56.5%. Besides, the growth in assay [7] is 83.2%; in [8] it was 51.5%; in assay [9], 46.5%; in assay [10] it was -65.1% (active).

On to `Fc1ccc(-c2cn3c(nc4ccccc43)c(-c3ccccc3)n2)cc1`, for which the growth in assay [1] is 88.5%; in [2] it was 97.5%; in assay [3] it was 109%; in [4] it was 107%; in assay [5] it was 98.2%; in assay [6], 68.7%. Moreover, the growth was 64.7% in assay [7], 91.4% in assay [8], 83% in [9] and 116% in assay [10].
